# Values joined by “and” are separate entries in the source; they are usually repeats but may differ in a detail not shown here. Identical values can stand only once. Counter-ions that a name gives are not always drawn.
# System: LOC_OS01G10900-cb004
# Assay: thermal shift delta Tm vs DMSO control; higher = stronger stabilization (binding)
# Conditions: 12.5 µM; protein concentration 2 µM
# Procedure, shortened: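 Heating from 25°C to 95°C at 0.05°C/s, fluorescence was recorded for 19.5 μl wells of 2 μM E. coli-expressed, purified rice kinase domain in 100 mM potassium phosphate pH 7.5, 150 mM NaCl, 10% glycerol and 5 × SYPRO Orange with compound in DMSO. Boltzmann fits gave melting temperatures for this differential scanning fluorimetry assay. The shift reported is the mean of three replicates against the DMSO-only protein.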
# 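Also: purified Escherichia coli-expressed rice kinase domain construct.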
row,Compound,thermal shift delta Tm
1,C[C@H](CN(C)C)Oc1nc(Nc2cc3cccc(Cl)c3cn2)cnc1C#N,0.44 °C
2,CN1c2ccccc2C(=O)Nc2cnc(Nc3ccc(N4CCC(O)CC4)cc3)nc21,3 °C
3,CCNc1nc(Nc2cc(F)c(C(=O)N3CCOCC3)cc2OC)ncc1C(F)(F)F,0.25 °C
4,COc1cc2ncnc(Nc3ccc(Oc4ccccc4)cc3C)c2cc1OC,0.3 °C
5,O=C1NC(=O)/C(=C/c2cccc(C(F)(F)F)c2)S1,0.2 °C
6,COc1ccc(C(=O)Nc2sc3c(c2C(N)=O)CCCC3)cc1OC,0.36 °C
7,C#Cc1cccc(Nc2ncnc3cc(OCCOC)c(OCCO)cc23)c1,1.08 °C
8,FC(F)(F)c1ccc(/C=C/c2nc(COc3ccc(CCCCn4ccnn4)cc3)co2)cc1 [Mubritinib (TAK 165)],0.23 °C
9,CNC(=O)Nc1ccc(-c2nc(N3CC4CCC(C3)O4)c3cnn(C4CCC5(CC4)OCCO5)c3n2)cc1,0.69 °C
10,CC(C)(C)NS(=O)(=O)c1cncc(-c2cc(F)c3nc(N)nn3c2)c1,0.04 °C
11,C[C@@H]1CN(CC(=O)Nc2ccc3c(c2)Cc2cccc(-c4cc(=O)cc(N5CCOCC5)o4)c2S3)C[C@H](C)O1,0.85 °C
12,COCCOc1ccc2c(c1)ncn2-c1ccc2cccc(N3CCC(N)CC3)c2n1,1.08 °C
13,Cc1ccc(NC(=O)c2ccc(CN3CCN(C)CC3)cc2)cc1Nc1nc(-c2cccnc2)cs1 [Masitinib (AB1010)],0.92 °C
14,Cn1cc(-c2cnn3c(N)c(Br)c([C@@H]4CCCNC4)nc23)cn1,0.35 °C
15,COc1ccc(-c2cc3c(C)nc(N)nc3n([C@H]3CC[C@H](OCCO)CC3)c2=O)cn1,0.3 °C
16,Cc1ccc(S(=O)(=O)/C=C/C#N)cc1,-0.53 °C
17,"CCCS(=O)(=O)Nc1ccc(F)c(C(=O)c2c[nH]c3ncc(-c4ccc(Cl)cc4)cc23)c1F [Vemurafenib (PLX4032, RG7204)]",6.74 °C
18,C[C@@H](N)c1ccc(C(=O)Nc2ccnc3[nH]ccc23)cc1,0.32 °C
19,O=C(NC1CCNCC1)c1n[nH]cc1NC(=O)c1c(Cl)cccc1Cl,0.21 °C and 0.72 °C

row,Compound,thermal shift delta Tm
1,NCC(=O)Nc1ccc(-n2nc(C(F)(F)F)cc2-c2ccc3c(ccc4ccccc43)c2)cc1,0.31 °C
2,CCn1c(-c2nonc2N)nc2cnc(Oc3cccc(NC(=O)c4ccc(OCCN5CCOCC5)cc4)c3)cc21,1.47 °C
3,COc1cc2c3cc1Oc1c(OC)c(OC)cc4c1[C@@H](Cc1ccc(O)c(c1)Oc1ccc(cc1)C[C@@H]3N(C)CC2)N(C)CC4 [Berbamine (dihydrochloride)],0.03 °C
4,COc1cc2ncc(-c3ccccc3)nc2cc1OC [Tyrphostin AG 1296],0.44 °C
5,C[C@H]1CNCCCN1S(=O)(=O)c1cccc2cncc(F)c12 [Ripasudil (K-115) hydrochloride dihydrate],0.28 °C
6,N#Cc1c(NC(=O)c2cccc3ccccc23)sc2c1CCCC2 [JNK Inhibitor IX],0.06 °C
7,CC(C)N(CCC(=O)c1ccc2ccccc2c1)Cc1ccccc1,1.63 °C
8,COC(=O)c1ccc2c(c1)NC(=O)/C2=C(\Nc1ccc(N(C)C(=O)CN2CCN(C)CC2)cc1)c1ccccc1 [Nintedanib (BIBF 1120)],0.18 °C
9,Nc1ccc(-c2ccc3ncc4ccc(=O)n(-c5cccc(C(F)(F)F)c5)c4c3c2)cn1 [Torin 2],-0.05 °C
10,COc1ccc2c(Oc3ccc(NC(=O)c4c(C)n(CC(C)(C)O)n(-c5ccccc5)c4=O)nc3)ccnc2c1,0.28 °C
11,COc1ncc(-c2ccc3nccc(-c4ccnnc4)c3c2)cc1NS(=O)(=O)c1ccc(F)cc1F,0.23 °C
12,Cc1c[nH]c(/C=C2\C(=O)Nc3ccccc32)c1CCC(=O)O,0.02 °C
13,Cc1cc(Nc2cc(Cl)nc(Oc3ccc([N+](=O)[O-])cc3)n2)n[nH]1 [Autophinib],2.92 °C
14,O=C(c1ccc(/C=C/c2n[nH]c3ccccc23)cc1)N1CCNCC1,1.43 °C
15,COc1ccc(CNC(=O)Nc2ncc([N+](=O)[O-])s2)cc1,0.34 °C
16,Cc1cc2c(F)c(Oc3ncnn4cc(OC[C@@H](C)O)c(C)c34)ccc2[nH]1,0.93 °C
17,C=CC(=O)Nc1cccc(Oc2nc(Nc3ccc(N4CCN(C)CC4)cc3)nc3ccsc23)c1,2.04 °C
18,O=c1cc(N2CCOCC2)oc2c(-c3ccc4c(c3)OCCO4)csc12,3.38 °C
19,c1nc2c(NC3CCCCC3)nc(Nc3ccc(N4CCOCC4)cc3)nc2[nH]1 [Reversine],0.47 °C
